# Compound activity (PubChem BioAssay)
# Rows were chosen to be rich in hits. Some 21% of all compounds tested hit in one or more screens of this group.
# Shiga inhibitor: inhibitors of Shiga toxin in Vero cells; hit rate 9.2% among 290,000; AID 2315; inhibition, % at 38.7 µM; Vero cells, Shiga toxin protein synthesis inhibition reporter; in the data active = inhibition mostly above about 28%, no sharp cut-off; inactive = mostly below about 43%
# Pf growth 96h: P. falciparum growth inhibition at 96 hour, primary screen for plastid delayed-death inhibitors; hit rate 6.9% among 320,000; P. falciparum luciferase reporter growth, 96 h; Potency, µM (titrated, usually from 28.7 µM), hits mostly inhibitors
#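 Parasite growth measured via integrated firefly luciferase reporter in P. falciparum. Infected erythrocytes at 2% hematocrit, 0.05% parasitemia final were treated 96 hours at 37 C under 5% CO2, and luminescence was read.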
# Pf growth 48h: inhibits P. falciparum growth in the first generation, 48 h | hit rate 5.9% among 310,000 | AID 504832 | Potency, µM (highest dose often 28.7 µM), most hits filed as inhibitors | P. falciparum luciferase growth in erythrocytes, 48 h
#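 First compound was added to culture medium, then infected red cells at 0.1% parasitemia and 2% hematocrit (final). After incubation at 37 C under 5% CO2, luciferase detection reagent was dispensed and light output recorded.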
# CHX counter: counter-screen hit for Shiga toxin inhibitors, cycloheximide. cell reporter, cycloheximide protein synthesis inhibition counterscreen. hit rate 12% among 300,000. max response, %; in the data active = max response mostly above about 13%, no sharp cut-off; inactive = mostly below about 14%; note: read at 38.3 µM for the half of the compounds with a filed dose
# Hits are given with their value; – = inactive; ? = inconclusive; · = no result given; [ ] = another dose, or the depositor's remark. Unless noted, calls come from the whole dose curve; as a rule, active = well fitted inhibition curve with a large enough effect; inconclusive = small, poorly fitted or top-dose-only effect, or another doubt; inactive = no such curve, though single readings can be large or run the other way.
SMILES,Shiga inhibitor,Pf growth 96h,Pf growth 48h,CHX counter
CCN(CC)C(=O)c1sc(NC(=O)Cc2cccs2)c(C#N)c1C,–,–,–,–
Cn1nc(C(F)(F)F)c2cc(C(=O)Nc3ccc(F)cc3)sc21,–,?,?,–
COc1ccc(C2CC(c3ccccc3)=NN2C(=O)CN2CCN(Cc3ccccc3)CC2)cc1 (stereo not drawn),–,?,?,–
COC(=O)C1=C(c2ccc(F)cc2F)C[C@@H]2CC[C@H]1N2C(=O)NCc1ccc(F)cc1,·,–,?,·
O=C(CCN1C(=O)/C(=C\c2ccccc2)SC1=S)NNC(=O)c1ccccc1O,–,?,–,–
COc1ccc(NC(=O)CN2C(=O)COc3ccc(S(=O)(=O)N4CCOCC4)cc32)cc1Cl,–,?,?,–
CCCCOc1ccc(CC2CCC(=O)NC2=O)cc1 (stereo not drawn),–,–,–,13
COc1ccc([N+](=O)[O-])cc1NC1CCN(C(=O)c2cccs2)CC1,–,?,?,–
CCc1ccccc1NC(=O)COC(=O)c1cccs1,–,–,–,–
COc1ccc(C(=O)COC(=O)c2cccnc2Cl)c(OC)c1,72.0,–,–,38.3
COC(=O)C1=C(c2ccc(F)cc2OCc2ccccc2)C[C@@H]2CC[C@H]1N2C(=O)NCc1ccccc1OC,·,?,6.6µM,·
CC1CC(=O)Nc2ccccc2N1S(=O)(=O)c1ccc(F)cc1F (stereo not drawn),–,?,2.3µM,–
Brc1ccc(-c2cn3ccccc3n2)cc1,52,–,–,35
CC(=O)Nc1ccc(S(=O)(=O)N2c3ccccc3NC(=O)CC2C)c(Cl)c1 (stereo not drawn),–,–,2.1µM,–
CCc1ccc2nc(NC(=O)CSCc3c(C)noc3C)sc2c1,68,–,–,21
COC(=O)c1ccc(C(=O)OC)c(NC(=O)Oc2ccccc2)c1,–,?,–,–
CC(C)c1ccccc1NC(=O)Nc1ccc2c(c1)OCO2,–,?,–,–
COc1ccc(N2CCN(S(=O)(=O)c3cc4c(cc3C)N(C(C)=O)CCO4)CC2)cc1,–,–,–,–
CSc1ncccc1C(=O)OCC(=O)C(C)(C)C,–,–,–,–
COc1ccc(OC)c(C(=O)COC(=O)c2c(OC)cccc2OC)c1,–,–,–,–
COc1cc2c3cc1Oc1cc(ccc1O)C[C@@H]1c4c(cc(OC)c(O)c4Oc4ccc(cc4)C[C@H]3N(C)CC2)CCN1C,–,1.7µM,2.1µM,–
Cc1ccc(Cl)c(OCC(=O)Nc2cccnc2)c1,105,–,–,58
O=C(COc1ccccc1Cl)Nc1cccnc1,73,–,–,40
O=C(c1ccccc1)c1cc(-c2ccccc2)on1,–,·,–,19
COC(=O)C1=C(c2ccc(F)cc2OCc2ccccc2)C[C@@H]2CC[C@H]1N2C(=O)NCc1cccc(F)c1,·,?,2.3µM,·
SMILES,Shiga inhibitor,Pf growth 96h,Pf growth 48h,CHX counter
Cc1nn(-c2ccccc2)c(Cl)c1/C=N/NC(=O)c1ccccc1F,64,–,–,37
Cc1occc1-c1nnc(SCC(=O)NC2CC2)n1C(C)C,–,–,–,–
Cc1cnn(-c2cc(N/N=C/c3cccc(F)c3)ncn2)c1,–,1.9µM,–,–
Cc1cnn(-c2cc(N/N=C/c3ccccc3F)ncn2)c1,–,13µM,–,–
COc1ccccc1CNC(=O)c1c(-c2ccccc2)nn(-c2ccccc2)c1C,–,9.3µM,·,–
Nc1nc(-c2ccccc2)cs1,35,–,·,29
Cc1noc(C)c1CSCC(=O)Nc1nnc(CC(C)C)s1,–,–,–,–
COc1ccc(-c2cc(C3CCN(C(=O)OC(C)(C)C)CC3)[nH]n2)cc1,–,?,?,–
CCOc1cccc(CN2CCC(Oc3ccc(C(=O)NCc4ccccn4)cc3)CC2)c1,–,?,?,–
COc1ccc(Cl)cc1NC(=O)C(C)OC(=O)Cn1cc(C(F)(F)F)ccc1=O (stereo not drawn),·,–,–,·
CCOc1c2ccc(C(=O)NCc3ccc(C)cc3)cc2nn1CCOC,–,–,–,–
COCCN(CCOC)C(=O)CSc1ccc(S(=O)(=O)N2CCN(C)CC2)cn1,·,?,–,·
Oc1cc[c]([Hg][Cl])cc1,·,1.5µM,1.9µM,·
Cc1sc2nc3n(c(=O)c2c1C)Cc1ccccc1-3,77,–,–,34
Cc1c(NC(=O)c2ccco2)cccc1-c1nc2cccnc2s1,–,?,?,15.6
CCOc1ccc(-c2ncncc2-c2ccc(OC)cc2)c(O)c1,–,?,7.4µM,–
Cc1c(C#N)c(NC(=O)CCl)n(Cc2ccccc2)c1C,–,19µM,?,–
Cc1nn(-c2ccccc2)c(Cl)c1/C=C/C(=O)c1ccccc1,–,?,·,19
C=CCN1C(=O)c2ccc(C(=O)N(C)CC(=O)Nc3ccc(Br)cc3C)cc2C1=O,·,–,–,·
O=C(COC(=O)CCSc1ccccc1)NCc1ccc(F)cc1,–,–,–,–
CCOC(=O)c1c(NC(=O)c2c(C(=O)O)cccc2[N+](=O)[O-])sc(C)c1C,–,–,–,–
COC(=O)c1ccc(C(=O)OC)c(NC(=O)/C=C/C(=O)O)c1,–,–,–,10.9
COc1ccc(Cl)cc1NC(=S)NCc1ccccn1,–,?,–,–
O=C(Nc1ccc(-c2nc3cccnc3s2)cc1)c1ccco1,73.6,–,–,34.5
O=C(Nc1cccc(-c2nc3cccnc3s2)c1)c1ccco1,57.2,?,–,20.3
SMILES,Shiga inhibitor,Pf growth 96h,Pf growth 48h,CHX counter
COC(=O)c1ccccc1NC(=O)Nc1ccc2c(c1)OCO2,–,–,·,16.4
CC1CN(C(=O)CSc2nnc(CNC(=O)c3ccc(S(=O)(=O)N(C)C)cc3)o2)CC(C)O1 (stereo not drawn),–,–,–,–
O=C(CCCN1C(=O)/C(=C/c2ccccc2)SC1=S)NCCCn1ccnc1,–,9.3µM,?,–
Cc1nn(-c2ccccc2)c(Cl)c1/C=N/NC(=O)c1cccnc1,–,?,–,33
Nc1nc(-c2cc(-c3ccccc3)no2)cs1,69,–,–,32
O=C1CCc2cc(NS(=O)(=O)c3ccc([N+](=O)[O-])cc3)cc3c2N1CCC3,·,–,?,·
COC(=O)C1=C(c2ccc(F)cc2OCc2ccccc2)C[C@@H]2CC[C@H]1N2C(=O)NCC1CC1,·,?,10µM,·
CS(=O)(=O)c1ccc2nc(NC(=O)C3COc4ccccc4O3)sc2c1 (stereo not drawn),–,·,–,25
O=C(O)c1cnc(-c2ccccc2)nc1Sc1ccc(Cl)cc1,–,–,–,–
S=C(NCCc1ccc(Cl)cc1)Nc1ccc(Cl)cc1Cl,–,–,?,13
Cc1cc(C(=O)NNC(=O)Cc2ccc(Cl)cc2)c(C)o1,·,–,–,·
N#C/C(=C/c1ccc(N2CCCCCC2)o1)c1ccc(Cl)cc1,–,·,·,–
CCOc1ccc(C(=O)Nc2cc(S(=O)(=O)Nc3ccccc3Cl)ccc2N2CCOCC2)cc1,–,2.62µM,?,–
Cc1noc(C)c1CSCC(=O)Nc1nc2ccccc2s1,–,?,–,21
Cc1nc2nc(SCc3ccccc3)[nH]n2c(=O)c1CCC(C)C,–,–,–,–
CC[N+]12CCC(CC1)C(C(O)(c1ccccc1)c1ccccc1)C2 (stereo not drawn),–,?,?,–
Cc1ccc(-n2nnnc2SCC(=O)NC2CC2)cc1C,–,–,?,–
Cc1c(NC(=O)c2ncn[nH]2)cccc1-c1nc2ccccc2s1,–,–,–,–
Cc1ccc(/C(C#N)=C\c2ccc(N3CCOCC3)o2)cc1,133,–,?,88
Clc1ccc(Sc2cnc3ccccc3n2)cc1,85,–,–,38
Cc1ccc2oc(C(Cl)(Cl)Cl)cc(=O)c2c1,–,1.85µM,3.29µM,–
